The campaign covered roughly 69,000 compounds. About 8,600 (12%) showed an effect of 50% or more. The sample as a whole holds a higher share of strong results than the screen did.

The subject of the assay is Plasmodium berghei. The assay is described as follows: Screen against P. berghei liver stage (PbLuc), transformed with Luciferase, at 10uM. It is filed as functional, HepG2. The note with it: tested at 10 uM.
With `CCOc1ncnc2c1CCN(C(=O)c1ccncc1F)CC2`, the INHIBITION amounted to 54.4%.

For the compound `Cc1nc(-c2ccccc2)sc1CNC(=O)c1ccc(=O)n(C)c1`, the INHIBITION is reported as 39.6%.

Consider `Cc1ccsc1CN(CCN(C)C)C(=O)c1cc2ccccc2[nH]1`, for which the INHIBITION turned out to be 71%.

For the compound `O=C(Cc1ccsc1)N1C[C@@H]2C[C@@H](c3nnc(C4CC4)o3)O[C@@H]2C1`, the INHIBITION came out at 61.8%.

As to `COc1nn(C)cc1C(=O)N1CCC(c2nnc(-c3ccsc3)o2)CC1`, the INHIBITION is recorded as 43.3%.

As for `CN(C)C(=O)CCC[S+]([O-])Cc1cc(Cl)ccc1Cl` (configuration not stated), the INHIBITION amounted to 57.3%.

For the compound `O=C(Nc1ccc(CCN2CCC(O)CC2)cc1)C1CCCOC1` (configuration not stated), the INHIBITION is reported as 20.06%.

For the compound `CCNC(=O)C1CCN(Cc2csc(-c3ccc(C)o3)n2)CC1`, the INHIBITION is recorded as 20.2%.

`c1cncc(OCc2noc3c2CN(Cc2ccco2)CC3)c1`: the INHIBITION was found to be 38.5%.

In the case of `NCCNS(=O)(=O)Cc1ccc(Br)cc1`, the INHIBITION was determined as 16.9%.

For `CCN1CCN(Cc2nc(C)no2)CC1`, the INHIBITION is recorded as 0.818%.

As for `CCOc1cc(NC(=O)N2CCC(c3nnc[nH]3)CC2)ccc1C`, the INHIBITION is 56.6%.

As to `Cc1ccc(-c2nc(CNC3CCc4ncnn4C3)cs2)cc1` (configuration not stated), the INHIBITION is reported as 47.55%.

Regarding `COC(=O)[C@H](C)NC(=O)c1nc(C2CC2)n(-c2ccccc2Cl)n1`, the INHIBITION came out at -20.8%.

Take `COCc1ccc(C(=O)N2CC[C@H](O)[C@@H](n3ccnc3)CC2)cc1`: the INHIBITION is listed as -6.3%.

Consider `COCCC(=O)N1CCCC(CCc2ccc(F)c(F)c2)C1` (configuration not stated), for which the INHIBITION amounted to 4.97%.

Take `O=C1CCC2(CCCN(CCn3cc(Cl)cn3)C2)CN1C1CCCC1` (configuration not stated): the INHIBITION is reported as 31.5%.

Consider `COc1cccc(OC)c1OCCN1C(=O)CCNC1=O`, for which the INHIBITION is 25.8%.

Regarding `O=C(NCCc1ccccc1)N1CCCCC1C1OCCO1` (configuration not stated), the INHIBITION is on record as 25.7%.

As for `CCc1nc(NS(=O)(=O)c2cc(C)cc(F)c2)no1`, the INHIBITION was 40.9%.

`Cn1ncc2ccc(C3CCCN(Cc4cccs4)C3)nc21` (configuration not stated): the INHIBITION worked out at 20.74%.

On to `CC(C)c1nc2c(n1C)CCN(CC(=O)Nc1ccncc1)C2`, for which the INHIBITION turned out to be 11.6%.

On to `Cn1cnnc1-c1ccnc(NCc2ccc(Br)cc2)c1`, for which the INHIBITION is listed as 8.05%.

On to `O=C(c1ccc(Cl)s1)N1CCC2(CNS(=O)(=O)c3cnccc3O2)C1` (configuration not stated), for which the INHIBITION is recorded as 21.7%.

Regarding `Cn1cc(CN2CCCCC2c2ccc(-c3cnn(C)c3)nc2)cn1` (configuration not stated), the INHIBITION came to 25.8%.

As for `CN1CCC(c2nc3ccc(-c4ccccc4)cn3n2)CC1`, the INHIBITION is recorded as -15.7%.

Regarding `Cn1cc(CN2CCCN(C(=O)c3ccc4ccccc4n3)CC2)cn1`, the INHIBITION was 52.35%.

As for `CN(Cc1ccsc1)C(=O)CN1CCCC1Cn1cccn1` (configuration not stated), the INHIBITION came to 63.9%.

For the compound `Cc1c[nH]c(CN(C)C(C(=O)O)c2c(F)cccc2Cl)n1` (configuration not stated), the INHIBITION is 16.5%.

Regarding `Cc1n[nH]c(C)c1-c1nccnc1CC1CCNC1` (configuration not stated), the INHIBITION is on record as 25%.

`CCn1ccnc1CN1CCCN(C(=O)c2ccsc2)CC1`: the INHIBITION was 16.165%.

Consider `CCN1CCN(C(=O)Cn2nc(C(F)(F)F)c(Br)c2C2CC2)CC1`, for which the INHIBITION stood at 30.8%.

For `Cc1nc2c(c(NC(C)C)n1)CCN(C1CCOCC1)CC2`, the INHIBITION worked out at 36.4%.

Turning to `O=S(=O)(c1cccs1)N1CCCn2cnc(CN3CCCC3)c2C1`, the INHIBITION was -11.9%.

`CCCc1noc(CN2CCC(NC(=O)c3ccc(C)s3)CC2)n1`: the INHIBITION is reported as 25%.

Turning to `Cc1ccccc1C(C(=O)NCCS(C)(=O)=O)N(C)C` (configuration not stated), the INHIBITION is on record as 22.6%.

On to `O=C(Cc1cccnc1)N1C[C@H]2CC[C@@H](C1)N(Cc1ccccc1)C2=O`, for which the INHIBITION is on record as 40.4%.

Take `CC(C)c1nnc(CN2CCCC(Cn3cncn3)C2)o1` (configuration not stated): the INHIBITION turned out to be 22.03%.

Consider `CN1C[C@@H](N)C[C@H]1C(=O)N1CCC(Cc2ccc(F)cc2)CC1`, for which the INHIBITION amounted to 58.1%.

`CCc1n[nH]c(C2CN(CCc3ccncc3)CCO2)n1` (configuration not stated): the INHIBITION is 23.6%.

On to `COc1ccc(C2CCCN2Cc2cnn(C)c2)cc1` (configuration not stated), for which the INHIBITION is recorded as 34.5%.

As to `Cn1cc(-c2cc(C(=O)N3CCOCC3)c3ccc(F)cc3n2)cn1`, the INHIBITION is on record as -27.5%.

Take `CCc1c(C)nc2cc(C3CCN(Cc4ccc(F)cc4)C3)nn2c1O` (configuration not stated): the INHIBITION is reported as 66.5%.

As to `CCCc1nc(C(=O)NCCN2CCC(c3ccccc3C)C2)cs1` (configuration not stated), the INHIBITION stood at 85.1%.

For the compound `CSc1ccc(CNc2ccccc2CN2CCC(O)CC2)cc1`, the INHIBITION came out at -23.1%.

For `CCc1n[nH]c(C2CN(C(=O)c3csnn3)CCO2)n1` (configuration not stated), the INHIBITION was 40.4%.

As for `CCN(CC1COc2ccccc2O1)C(=O)C1=NN(C)C(=O)CC1` (configuration not stated), the INHIBITION was found to be 50.8%.

For the compound `Cc1cc2c(N3CCC(N(C)Cc4nccs4)CC3)ncnc2s1`, the INHIBITION is recorded as 87.5%.

Turning to `Cn1cccc1CCC(=O)N1CCC2(CC1)c1ccccc1CC2O` (configuration not stated), the INHIBITION amounted to 60.1%.

On to `Cn1nc(C2CCN(CC(=O)NC3CC3)CC2)n(-c2ccccc2)c1=O`, for which the INHIBITION came out at -21.3%.

`CC1CN(CC(=O)Nc2nccs2)CCN1Cc1nccn1C` (configuration not stated): the INHIBITION came out at 26.675%.

For the compound `COCC(=O)N1CCC2(CCC2N(C)Cc2ccco2)CC1` (configuration not stated), the INHIBITION is given as -28.2%.

Take `CN(C(=O)CN1CCOC(Cn2cccn2)C1)c1nccs1` (configuration not stated): the INHIBITION stood at 52.1%.

In the case of `CCNc1ncc(C(=O)NCc2ccc3nsnc3c2)cn1`, the INHIBITION is listed as 31.9%.

In the case of `O=C(NCc1nnc2n1CCC2)c1ccc(C2CCCO2)s1` (configuration not stated), the INHIBITION is on record as -1.7%.

As for `CCc1nnc2n1CCN(Cc1ncc(-c3ccc(F)cc3)o1)C2`, the INHIBITION is given as -3.235%.

Take `CC(C)[C@H]1CN(c2ccncc2)C[C@@H]1NC(=O)C1(C#N)CCOCC1`: the INHIBITION is recorded as 10.9%.
